# PubChem BioAssay
# Several values for one entry are separate records, joined by “and”; a condition that tells them apart may be missing. Identical values can stand only once. Activity calls are given as the source filed them.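 How the source made its calls: active means mean z-score across replicates of 1.96 or higher in either the MELAS or the Rieske mutant cell line; inactive means the rest.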
# Test: sensitizers of A549 cells to miR-34 induction, primary screen, imaging, A549 dox-inducible miR-34, nuclei and caspase counts (AID 1347080)
# Settings: A549 miR-34 inducible, Hoechst nuclei count, 48 h; measured here: total cells without miR-34 induction
# Further: test concentration not given here.
row,Compound,cell count
1,CC1CC(OC(=O)C(O)c2ccccc2)CC(C)(C)N1C (stereo not given),9720
2,O=C(O)c1ccccc1OP(=O)(O)O,10400
3,Cc1ccnc(NS(=O)(=O)c2ccc(N)cc2)n1,10200 and 8690 and 12500
4,Cc1c(NC(C)C)c(=O)n(-c2ccccc2)n1C,9170
5,Nc1ccc(S(=O)(=O)Nc2cnc3ccccc3n2)cc1,9850 and 13000
6,COc1ccc(C(=O)c2ccccc2O)c(O)c1,10200 and 13700
7,CC(=O)[C@@]1(O)CC[C@H]2[C@@H]3C[C@H](C)C4=CC(=O)C=C[C@]4(C)[C@@]3(F)[C@@H](O)C[C@@]21C,7490
8,Nc1c2ccccc2nc2ccccc12,356
9,COc1c2occc2c(OC)c2c(=O)cc(C)oc12,9130
10,O=C(O)CCCC[C@@H]1SC[C@@H]2NC(=O)N[C@@H]21,10400
11,COc1cnc(NS(=O)(=O)c2ccc(N)cc2)nc1,10500 and 8140 and 12900
12,Nc1ncnc2nc[nH]c12,9020 and 14300
13,CCCCOC(=O)c1ccc(N)cc1,8820 and 9260
14,NS(=O)(=O)c1cc2c(cc1Cl)NC(CSCc1ccccc1)=NS2(=O)=O,10400 and 12800
15,Nc1nc2c(c(=O)[nH]1)N(C=O)C(CNc1ccc(C(=O)N[C@@H](CCC(=O)O)C(=O)O)cc1)CN2 (stereo not given in full),10100 and 12900
16,CCCCC(CC)CN1CN(CC(CC)CCCC)CC(C)(N)C1 (stereo not given),9710
17,C[C@H](N)[C@H](O)c1cccc(O)c1,9740 and 13000
18,NC(=O)NC1NC(=O)NC1=O (stereo not given),8570 and 13800
19,C[N+]12CCC(CC1)C(OC(=O)C(O)(c1ccccc1)c1ccccc1)C2 (stereo not given),10100 and 11600
20,O=C(O)c1ccccc1O,8660 and 12400

row,Compound,cell count
1,CCOc1ccc(Cc2nccc3cc(OCC)c(OCC)cc23)cc1OCC,6440
2,C[C@@H]1C[C@H]2[C@@H]3C[C@H](F)C4=CC(=O)C=C[C@]4(C)[C@@]3(F)[C@@H](O)C[C@]2(C)[C@@]1(O)C(=O)CO,6940
3,Oc1c(Br)cc(Br)c2cccnc12,8120
4,Cc1c(Nc2ncccc2C(=O)O)cccc1C(F)(F)F,9410 and 8390 and 12400
5,CCN(CC)CCNC(=O)c1cc(Br)c(N)cc1OC,9660
6,CCCCN(CCCC)CCCOC(=O)c1ccc(N)cc1,10300 and 12800
7,O=C(O)c1ccccc1C(=O)Nc1ccc(S(=O)(=O)Nc2nccs2)cc1,9550 and 12600
8,CCC(Cc1c(I)cc(I)c(N)c1I)C(=O)O (stereo not given),9880 and 11700
9,Nc1ccc(S(=O)(=O)Nc2nccs2)cc1,9270 and 7780 and 12500
10,Nc1ccc(S(=O)(=O)NC(=O)c2ccccc2)cc1,9660 and 11500
11,CN1[C@@H]2CC[C@H]1CC(OC(=O)C(O)c1ccccc1)C2 (stereo not given in full),9000
12,CCOC(=O)c1ccc(N)cc1,9660 and 8840 and 11200
13,CC(NCCC(c1ccccc1)c1ccccc1)c1ccccc1 (stereo not given),2900
14,CCN1CCCC(OC(=O)C(c2ccccc2)c2ccccc2)C1 (stereo not given),9550 and 11900
15,CCCCc1nc(Cl)c(CO)n1Cc1ccc(-c2ccccc2-c2nn[nH]n2)cc1,8690 and 12300
16,CC1(C)O[C@@H]2C[C@H]3[C@@H]4C[C@H](F)C5=CC(=O)CC[C@]5(C)[C@H]4[C@@H](O)C[C@]3(C)[C@]2(C(=O)CO)O1,6100
17,COc1cc(NS(=O)(=O)c2ccc(N)cc2)ncn1,10400 and 13300
18,OCC(O)CN1CCN(c2ccccc2)CC1 (stereo not given),8650 and 9930 and 8990
19,Cc1c(C(N)=O)cc([N+](=O)[O-])cc1[N+](=O)[O-],8590
20,CCN(CCCCOC(=O)c1ccc(OC)c(OC)c1)C(C)Cc1ccc(OC)cc1 (stereo not given),7780 and 12200

# Test: survival rescue of mitochondrial mutant cells in low glucose, primary screen, MELAS cybrids, Rieske KO mouse fibroblasts, CellTiter-Glo (AID 1508586);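 further: z relative to plate mean and SD of compound and empty wells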
# Settings: MELAS cybrid survival, CellTiter-Glo 48 h, stronger effect = higher value
row,Compound,z-score
1,CC1CC(OC(=O)C(O)c2ccccc2)CC(C)(C)N1C (stereo not given),-0.0236 (inactive)
2,O=C(O)c1ccccc1OP(=O)(O)O,0.629 (inactive)
3,Cc1ccnc(NS(=O)(=O)c2ccc(N)cc2)n1,-0.105 (inactive) and 0.577 (inactive)
4,Cc1c(NC(C)C)c(=O)n(-c2ccccc2)n1C,-0.485 (inactive)
5,Nc1ccc(S(=O)(=O)Nc2cnc3ccccc3n2)cc1,0.496 (inactive)
6,COc1ccc(C(=O)c2ccccc2O)c(O)c1,0.849 (inactive)
7,CC(=O)[C@@]1(O)CC[C@H]2[C@@H]3C[C@H](C)C4=CC(=O)C=C[C@]4(C)[C@@]3(F)[C@@H](O)C[C@@]21C,-0.955 (inactive)
8,Nc1c2ccccc2nc2ccccc12,2.4 (active)
9,COc1c2occc2c(OC)c2c(=O)cc(C)oc12,-0.15 (inactive)
10,O=C(O)CCCC[C@@H]1SC[C@@H]2NC(=O)N[C@@H]21,-0.325 (inactive)
11,COc1cnc(NS(=O)(=O)c2ccc(N)cc2)nc1,-0.122 (inactive) and -0.879 (inactive)
12,Nc1ncnc2nc[nH]c12,-0.543 (inactive)
13,CCCCOC(=O)c1ccc(N)cc1,0.902 (inactive)
14,NS(=O)(=O)c1cc2c(cc1Cl)NC(CSCc1ccccc1)=NS2(=O)=O,0.425 (inactive)
15,Nc1nc2c(c(=O)[nH]1)N(C=O)C(CNc1ccc(C(=O)N[C@@H](CCC(=O)O)C(=O)O)cc1)CN2 (stereo not given in full),-0.42 (inactive)
16,CCCCC(CC)CN1CN(CC(CC)CCCC)CC(C)(N)C1 (stereo not given),-1.45 (inactive)
17,C[C@H](N)[C@H](O)c1cccc(O)c1,0.835 (inactive)
18,NC(=O)NC1NC(=O)NC1=O (stereo not given),-0.771 (inactive)
19,C[N+]12CCC(CC1)C(OC(=O)C(O)(c1ccccc1)c1ccccc1)C2 (stereo not given),0.605 (inactive)
20,O=C(O)c1ccccc1O,-0.0591 (inactive)

row,Compound,z-score
1,CCOc1ccc(Cc2nccc3cc(OCC)c(OCC)cc23)cc1OCC,0.91 (inactive)
2,C[C@@H]1C[C@H]2[C@@H]3C[C@H](F)C4=CC(=O)C=C[C@]4(C)[C@@]3(F)[C@@H](O)C[C@]2(C)[C@@]1(O)C(=O)CO,0.578 (inactive)
3,Oc1c(Br)cc(Br)c2cccnc12,-0.25 (inactive)
4,Cc1c(Nc2ncccc2C(=O)O)cccc1C(F)(F)F,-0.0893 (inactive) and -0.97 (inactive)
5,CCN(CC)CCNC(=O)c1cc(Br)c(N)cc1OC,-0.546 (inactive)
6,CCCCN(CCCC)CCCOC(=O)c1ccc(N)cc1,0.278 (inactive)
7,O=C(O)c1ccccc1C(=O)Nc1ccc(S(=O)(=O)Nc2nccs2)cc1,0.52 (inactive)
8,CCC(Cc1c(I)cc(I)c(N)c1I)C(=O)O (stereo not given),0.0916 (inactive)
9,Nc1ccc(S(=O)(=O)Nc2nccs2)cc1,-0.000944 (inactive) and 0.344 (inactive)
10,Nc1ccc(S(=O)(=O)NC(=O)c2ccccc2)cc1,-0.2 (inactive)
11,CN1[C@@H]2CC[C@H]1CC(OC(=O)C(O)c1ccccc1)C2 (stereo not given in full),0.652 (inactive)
12,CCOC(=O)c1ccc(N)cc1,-0.198 (inactive) and -0.244 (inactive)
13,CC(NCCC(c1ccccc1)c1ccccc1)c1ccccc1 (stereo not given),-0.775 (inactive)
14,CCN1CCCC(OC(=O)C(c2ccccc2)c2ccccc2)C1 (stereo not given),0.463 (inactive)
15,CCCCc1nc(Cl)c(CO)n1Cc1ccc(-c2ccccc2-c2nn[nH]n2)cc1,-0.213 (inactive) and 0.409 (inactive)
16,CC1(C)O[C@@H]2C[C@H]3[C@@H]4C[C@H](F)C5=CC(=O)CC[C@]5(C)[C@H]4[C@@H](O)C[C@]3(C)[C@]2(C(=O)CO)O1,-0.21 (inactive)
17,COc1cc(NS(=O)(=O)c2ccc(N)cc2)ncn1,0.538 (inactive)
18,OCC(O)CN1CCN(c2ccccc2)CC1 (stereo not given),-0.14 (inactive) and -0.167 (inactive) and 0.182 (inactive)
19,Cc1c(C(N)=O)cc([N+](=O)[O-])cc1[N+](=O)[O-],-0.219 (inactive)
20,CCN(CCCCOC(=O)c1ccc(OC)c(OC)c1)C(C)Cc1ccc(OC)cc1 (stereo not given),1.33 (inactive)
